Assay results as given in PubChem BioAssay (NCI).
Several values for one entry are separate records, joined by “and”; a condition that tells them apart may be missing. Equal entries are not always repeated. This is part of a sample that, as a whole, favours compounds with a hit. Of some 83,000 tested, about 20% had one in any assay.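 Testing used 96-well plates and a 48-hour single-concentration exposure. Example: -40 means 40% of the starting cells died.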 Activity calls are given as the source filed them. The calls were made as follows: active = growth percent below 10; inactive = the rest.

Assays:
Assay in all cases: NCI-60 one-dose screen, 48 h (100 = growth as untreated, 0 = no growth, -100 = all killed)
[1] = tested on: SR leukemia; details: 10 µM unless noted
[2] = tested on: RPMI-8226 leukemia; details: 10 µM unless noted
[3] = tested on: OVCAR-8 ovarian; details: 10 µM unless noted
[4] = tested on: OVCAR-5 ovarian; details: 10 µM unless noted
[5] = tested on: OVCAR-4 ovarian; details: 10 µM unless noted
[6] = tested on: SK-OV-3 ovarian; details: 10 µM unless noted
[7] = tested on: IGROV1 ovarian; details: 10 µM unless noted
[8] = tested on: OVCAR-3 ovarian; details: 10 µM unless noted
[9] = tested on: HS 578T breast; details: 10 µM unless noted
[10] = tested on: NCI/ADR-RES ovarian; details: 10 µM unless noted
[11] = tested on: T-47D breast; details: 10 µM unless noted
[12] = tested on: BT-549 breast; details: 10 µM unless noted
[13] = tested on: MDA-MB-435 melanoma; details: 10 µM unless noted
[14] = tested on: SW-620 colon; details: 10 µM unless noted
[15] = tested on: MCF7 breast; details: 10 µM
[16] = tested on: HCT-116 colon; details: 10 µM unless noted
[17] = tested on: HCC-2998 colon; details: 10 µM unless noted
[18] = tested on: KM12 colon; details: 10 µM unless noted

| SMILES | growth [1] | growth [2] | growth [3] | growth [4] | growth [5] | growth [6] | growth [7] | growth [8] | growth [9] | growth [10] | growth [11] | growth [12] | growth [13] | growth [14] | growth [15] | growth [16] | growth [17] | growth [18] |
| --- | --- | --- | --- | --- | --- | --- | --- | --- | --- | --- | --- | --- | --- | --- | --- | --- | --- | --- |
| O=C(/C=C/c1cccc(Cl)c1)c1ccccc1 | 7.8% (active) and 11.7% (inactive) | -30.6% (active) and 0.877% (active) | 88.2% (inactive) and 79.9% (inactive) | 97.9% (inactive) and 95.6% (inactive) | 97.8% (inactive) and 92.9% (inactive) | 109% (inactive) and 98.5% (inactive) | 93.7% (inactive) and 71.8% (inactive) | 84.9% (inactive) and 80.5% (inactive) | 108% (inactive) and 107% (inactive) | 105% (inactive) and 88.8% (inactive) | 96.8% (inactive) and 88.3% (inactive) | 98.4% (inactive) and 85.2% (inactive) | 88.1% (inactive) and 59.8% (inactive) | 52.8% (inactive) and 39.4% (inactive) | 31.4% (inactive) and 15.7% (inactive) | 12.3% (inactive) and -17.1% (active) | 92.5% (inactive) | 63.2% (inactive) and 30.8% (inactive) |
| COc1cc(/C=C(/C)C[N+](=O)[O-])ccc1O | 34% (inactive) | 64.3% (inactive) | 94.7% (inactive) | 110% (inactive) | 104% (inactive) | 103% (inactive) | 44.1% (inactive) | – | 98.7% (inactive) | 102% (inactive) | 56.7% (inactive) | 113% (inactive) | 105% (inactive) | – | 16.5% (inactive) | 82.7% (inactive) | 102% (inactive) | 96.5% (inactive) |
| COC(=O)c1nc(=S)[nH]c(C(=O)OC)c1C(=O)c1ccccn1 | -3.79% (active) | 52.8% (inactive) | 20.6% (inactive) | 57.9% (inactive) | 25.3% (inactive) | 63.2% (inactive) | 24.5% (inactive) | 34.5% (inactive) | 70.1% (inactive) | 7.03% (active) | 51.5% (inactive) | 50.3% (inactive) | 33.3% (inactive) | 43.3% (inactive) | 14.6% (inactive) | 17.9% (inactive) | 45.3% (inactive) | 24.6% (inactive) |
| O=C(O)c1ccc2c3c(ncnc13)-c1ccccc1C2=O | 98.4% (inactive) | 87.1% (inactive) | 79.9% (inactive) | 116% (inactive) | 91.7% (inactive) | 98% (inactive) | 83.4% (inactive) | 83.4% (inactive) | 5.48% (active) | 76.9% (inactive) | 101% (inactive) | 33.8% (inactive) | – | 87.7% (inactive) | 50.9% (inactive) | 91.2% (inactive) | -58.5% (active) | 46.5% (inactive) |
| CC1OC(OC2C(OC3CCC4(C)C(CCC5(C)C4CC=C4C6CC(C)(C)CCC6(CO)C(O)CC45C)C3(C)C)OC(C(=O)O)C(OC3OC(COC4OC(CO)C(O)C(O)C4O)C(O)C(O)C3O)C2O)C(O)C(O)C1O (configuration not stated) | -44.2% (active) | -23.5% (active) | -51.8% (active) | -64% (active) | -84.3% (active) | -83.4% (active) | -81.6% (active) | -50.7% (active) | -35.2% (active) | -68% (active) | -72.7% (active) | -92.5% (active) | -85.3% (active) | -64.2% (active) | -67.7% (active) | -88% (active) | -81.9% (active) | -70.9% (active) |
| O=C(Nc1ccccc1)Oc1c(Cl)c(Cl)c(Cl)c(Cl)c1Cl | 98.2% (inactive) and 99.2% (inactive) | 95.2% (inactive) | 105% (inactive) and 98% (inactive) | 95.3% (inactive) and 87.5% (inactive) | 111% (inactive) and 91.9% (inactive) | – | 95.2% (inactive) and 96.3% (inactive) | – | 91.6% (inactive) | 103% (inactive) and 96.6% (inactive) | 102% (inactive) and 84.5% (inactive) | 98.7% (inactive) and 88.5% (inactive) | 109% (inactive) and 98.8% (inactive) | 101% (inactive) and 102% (inactive) | 98.1% (inactive) and 91.5% (inactive) | 105% (inactive) and 101% (inactive) | 112% (inactive) and 108% (inactive) | 100% (inactive) and 97.5% (inactive) |
| C=CCOc1ccc(N=NC(C#N)C#N)cc1 | 8.51% (active) | 2.95% (active) | 86.9% (inactive) | 93.8% (inactive) | 31.6% (inactive) | – | 53.3% (inactive) | 39.7% (inactive) | 88.6% (inactive) | 103% (inactive) | -2.81% (active) | 92.1% (inactive) | 88.3% (inactive) | – | 22.6% (inactive) | 46.8% (inactive) | 101% (inactive) | 100% (inactive) |
| O=C1c2ccccc2C(=O)c2sc(Nc3ccc(Cl)cc3)nc21 | 4.26% (active) | 7.64% (active) | 10.6% (inactive) | -62.5% (active) | 1.65% (active) | – | 34.8% (inactive) | – | 70.6% (inactive) | 16.8% (inactive) | 29.2% (inactive) | 75.9% (inactive) | -87.5% (active) | – | -60.3% (active) | -36.6% (active) | 57.6% (inactive) | 60.1% (inactive) |
| CCCCCCCCCCCCCCCCOP(=O)([O-])OCC[N+](C)(C)C | 15% (inactive) | 7.31% (active) | 59.6% (inactive) | 53.2% (inactive) | 78.3% (inactive) | 37.9% (inactive) | 21.3% (inactive) | – | 33.7% (inactive) | 90% (inactive) | 73% (inactive) | 45% (inactive) | – | 50.9% (inactive) | 68.5% (inactive) | 24.6% (inactive) | 17.7% (inactive) | -90.4% (active) |
| Cc1ccc2nc(-[n+]3cc4ccccc4cc3C)ccc2c1 | 33.2% (inactive) | 15.1% (inactive) | 33.6% (inactive) | 61.4% (inactive) | 28.6% (inactive) | – | 46.4% (inactive) | – | 67.3% (inactive) | 109% (inactive) | 15.3% (inactive) | 0.0135% (active) | 27.8% (inactive) | – | 20.3% (inactive) | 25.8% (inactive) | 42.1% (inactive) | 31.5% (inactive) |
| Oc1c(Cl)c2ccccc2c2ccccc12 | 99.2% (inactive) | 102% (inactive) | 98.4% (inactive) | 129% (inactive) | 98.1% (inactive) | – | 117% (inactive) | 107% (inactive) | – | 67.6% (inactive) | 122% (inactive) | 95.8% (inactive) | -72% (active) | 111% (inactive) | 98.8% (inactive) | 101% (inactive) | 117% (inactive) | 107% (inactive) |
| O=C(CC1(O)C(=O)Nc2c(Cl)ccc(Cl)c21)c1ccc(Cl)cc1Cl (configuration not stated) | 86.9% (inactive) | 99.9% (inactive) | 107% (inactive) | 110% (inactive) | 87.9% (inactive) | – | 97.6% (inactive) | 106% (inactive) | 94% (inactive) | 106% (inactive) | 75.5% (inactive) | 90.2% (inactive) | 91.6% (inactive) | 105% (inactive) | 91.6% (inactive) | 89.9% (inactive) | 110% (inactive) | 102% (inactive) |
| N#CSCc1ccc(Cl)c(CSC#N)c1 | 8.52% (active) | 23.9% (inactive) | 61.9% (inactive) | 68.7% (inactive) | 48.7% (inactive) | – | 59.4% (inactive) | – | 49% (inactive) | 45.5% (inactive) | 57.5% (inactive) | 14.1% (inactive) | 3.85% (active) | – | 16.1% (inactive) | 13.6% (inactive) | 51.5% (inactive) | 28.2% (inactive) |
| Cn1c2c(c3ccccc31)CCN1C[C@@H]3CCCC[C@H]3C[C@@H]21 | 14.1% (inactive) | 16.7% (inactive) | 20.2% (inactive) | 25% (inactive) | 40.9% (inactive) | – | – | -74.3% (active) | -16.9% (active) | -36.1% (active) | 32.9% (inactive) | 22.5% (inactive) | -53.4% (active) | – | 13.9% (inactive) | -10.1% (active) | -4.34% (active) | -32.3% (active) |
| Nc1ccc(SSc2ccc(N)cc2)cc1 | 104% (inactive) | 102% (inactive) | 88% (inactive) | 101% (inactive) | – | 114% (inactive) | 108% (inactive) | 114% (inactive) | 109% (inactive) | 97.5% (inactive) | 88.7% (inactive) | 66.6% (inactive) | 93.4% (inactive) | 95.1% (inactive) | 96.5% (inactive) | 95.1% (inactive) | 94.8% (inactive) | 86.1% (inactive) |
| Cc1cc(C(C)(CC(C)C)c2ccc(O)c(C)c2)ccc1O | 94.6% (inactive) | 86.3% (inactive) | 91.2% (inactive) | 113% (inactive) | 94.8% (inactive) | – | 103% (inactive) | 106% (inactive) | 129% (inactive) | 105% (inactive) | 86.8% (inactive) | 109% (inactive) | 94.1% (inactive) | 117% (inactive) | 115% (inactive) | 93.9% (inactive) | 103% (inactive) | 107% (inactive) |
